# Assay results from paper PMC11062922 (Nature Chemical Biology, 2023).
# Like-named read-outs stand apart in the source and are kept apart here.
# Columns and labels:
# Parameters in all cases: species or system human, MV4-11 + K-562 + COLO205 + SK-N-BE2 + OVCAR-8
# ADCK3 = details: read-out: apparent Kd, n = 1
# ERCC2 = details: read-out: apparent Kd; compound concentrations:100 nM and 1000 nM (sheet 'Samples'); n = 1
# MAP4K5 = details: read-out: apparent Kd; compound concentrations:100 nM and 1000 nM (sheet 'Samples'); n = 1
# PIK3CD = details: read-out: apparent Kd; compound concentrations:100 nM and 1000 nM (sheet 'Samples'); n = 1
# TAOK1 = details: read-out: apparent Kd; compound concentrations:100 nM and 1000 nM (sheet 'Samples'); n = 1
# ADCK1 = details: read-out: apparent Kd; compound concentrations:100 nM and 1000 nM (sheet 'Samples'); n = 1
# CIT = details: read-out: apparent Kd; compound concentrations:100 nM and 1000 nM (sheet 'Samples'); n = 1
# CSNK1D = details: read-out: apparent Kd; compound concentrations:100 nM and 1000 nM (sheet 'Samples'); n = 1
# CSNK1E = details: read-out: apparent Kd; compound concentrations:100 nM and 1000 nM (sheet 'Samples'); n = 1
# DJA1 = system: T1, DJA1; details: read-out: apparent Kd; compound concentrations:100 nM and 1000 nM (sheet 'Samples'); n = 1
# T1 construct: gene DNAJA1
# GAK = details: read-out: apparent Kd; compound concentrations:100 nM and 1000 nM (sheet 'Samples'); n = 1
# IARS = details: read-out: apparent Kd; compound concentrations:100 nM and 1000 nM (sheet 'Samples'); n = 1
# PRKACB = details: read-out: apparent Kd; compound concentrations:100 nM and 1000 nM (sheet 'Samples'); n = 1
# PRKCD = details: read-out: apparent Kd; compound concentrations:100 nM and 1000 nM (sheet 'Samples'); n = 1
# PRKCQ = details: read-out: apparent Kd; compound concentrations:100 nM and 1000 nM (sheet 'Samples'); n = 1
# PRKD2 = details: read-out: apparent Kd; compound concentrations:100 nM and 1000 nM (sheet 'Samples'); n = 1
# PRKD3 = details: read-out: apparent Kd; compound concentrations:100 nM and 1000 nM (sheet 'Samples'); n = 1
# TNIK = details: read-out: apparent Kd; compound concentrations:100 nM and 1000 nM (sheet 'Samples'); n = 1
# CLK1 = details: read-out: apparent Kd; compound concentrations:100 nM and 1000 nM (sheet 'Samples'); n = 1
# CLK2 = details: read-out: apparent Kd; compound concentrations:100 nM and 1000 nM (sheet 'Samples'); n = 1
# CLK4 = details: read-out: apparent Kd; compound concentrations:100 nM and 1000 nM (sheet 'Samples'); n = 1
# FER = details: read-out: apparent Kd; compound concentrations:100 nM and 1000 nM (sheet 'Samples'); n = 1
# IGF1R = details: read-out: apparent Kd; compound concentrations:100 nM and 1000 nM (sheet 'Samples'); n = 1
# INSR = details: read-out: apparent Kd; compound concentrations:100 nM and 1000 nM (sheet 'Samples'); n = 1
# PIK3CA = details: read-out: apparent Kd; compound concentrations:100 nM and 1000 nM (sheet 'Samples'); n = 1
# PLK1 = details: read-out: apparent Kd; compound concentrations:100 nM and 1000 nM (sheet 'Samples'); n = 1
# ADRBK1 = details: read-out: apparent Kd; compound concentrations: 100 nM and 1000 nM (sheet 'Samples'), CATDS: 0.28294798490762901; n = 1
# AKT2 = details: read-out: apparent Kd; compound concentrations: 100 nM and 1000 nM (sheet 'Samples'), CATDS: 0.297394073145339; n = 1
# [1] = compound concentrations:100 nM and 1000 nM (sheet 'Samples')
smiles,measurement,setting,value
Nc1ncc(-c2cccnc2)c2scc(-c3ccc4c(c3)CCN4C(=O)Cc3ccccc3)c12 [GSK683281A],potency estimated from few doses,ADCK3; [1],0.76 µM
same,potency estimated from few doses,ERCC2,1.56 µM
same,potency estimated from few doses,MAP4K5,1.56 µM
CNC(=O)c1cncc(/C=C/c2ccccc2Cl)c1 [GW445017X],potency estimated from few doses,"ADCK3; compound concentrations: 100 nM and 1000 nM (sheet 'Samples'), CATDS: 1",0.747 µM
COc1cc2ncn(-c3cc(OCC4CCCCC4)c(C(N)=O)s3)c2cc1OC [GSK204559A],potency estimated from few doses,ADCK3; [1],1.06 µM
same,potency estimated from few doses,PIK3CD,0.19 µM
same,potency estimated from few doses,TAOK1,1.46 µM
Cc1n[nH]c2ccc(-c3cc(OC[C@@H](N)Cc4ccccc4)cnc3-c3ccoc3)cc12.Cc1n[nH]c2ccc(-c3cc(OC[C@@H](N)Cc4ccccc4)cnc3-c3ccoc3)cc12.O=C(O)C(F)(F)F.O=C(O)C(F)(F)F [GSK507358A],potency estimated from few doses,ADCK1,1.14 µM
same,potency estimated from few doses,CIT,1.12 µM
same,potency estimated from few doses,CSNK1D,0.711 µM
same,potency estimated from few doses,CSNK1E,1.16 µM
same,potency estimated from few doses,DJA1,0.89 µM
same,potency estimated from few doses,GAK,1.5 µM
same,potency estimated from few doses,IARS,2.08 µM
same,potency estimated from few doses,PIK3CD,0.108 µM
same,potency estimated from few doses,PRKACB,1.74 µM
same,potency estimated from few doses,PRKCD,1.51 µM
same,potency estimated from few doses,PRKCQ,1.58 µM
same,potency estimated from few doses,PRKD2,0.69 µM
same,potency estimated from few doses,PRKD3,0.353 µM
same,potency estimated from few doses,TNIK,0.141 µM
CNC(=O)c1c(F)cccc1Nc1nc(Nc2cc3c(cc2OC)CCN3C(=O)CN(C)C)nc2[nH]ccc12 [GSK1838705],potency estimated from few doses,ADCK3; [1],1.34 µM
same,potency estimated from few doses,CLK1,0.376 µM
same,potency estimated from few doses,CLK2,0.6 µM
same,potency estimated from few doses,CLK4,0.137 µM
same,potency estimated from few doses,FER,0.133 µM
same,potency estimated from few doses,IGF1R,1.13 µM
same,potency estimated from few doses,INSR,0.759 µM
same,potency estimated from few doses,PIK3CA,0.176 µM
same,potency estimated from few doses,PLK1,2.35 µM
O=C1NC(=O)C(c2c[nH]c3ccccc23)=C1c1ccccc1 [RO0316849-000],potency estimated from few doses,"ADCK3; compound concentrations: 100 nM and 1000 nM (sheet 'Samples'), CATDS: 0.47545697813848398",0.812 µM
same,potency estimated from few doses,ADRBK1,2.27 µM
same,potency estimated from few doses,AKT2,2.01 µM
